From PubChem BioAssay (NCATS) come the findings set out here.

Several values for one entry are separate records, joined by “and”; a condition that tells them apart may be missing. Equal values may be shown once. Inconclusive results are not listed. More than one record can exist for a structure, and the calls need not agree. Activity calls are given as the source filed them. Unless noted, the call rests on the fitted dose curve.

Test [1] has as its target Estrogen receptor (Homo sapiens) (UniProt P03372). Put plainly: qHTS assay for small molecule antagonists of estrogen receptor alpha signaling (AID 588513; active means well fitted curve in the direction sought with a large enough effect in the signal ratio, with a control signal flat, not every such curve was filed as active; the % refers to the signal ratio; further: on the % scale 0 is the no-effect control and ±100 the full control effect). The method, boiled down: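 ER-alpha-UAS-bla GripTite HEK 293 cells in medium with 2% charcoal/dextran-treated FBS were preincubated 4 h at 37 C, dosed with compound (1:2 titration), stimulated with 0.5nM 17-beta-estradiol for 18 h, then read by CCF4 beta-lactamase fluorescence.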

Test [2] has the same target. Put plainly: qHTS assay for small molecule agonists of estrogen receptor alpha signaling (AID 588514). Further: nearly all actives have a fitted effect of over 70% in size. Further: potency means the concentration at half of the fitted maximal effect.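 On activation: 0% = vehicle only and 100% = reference agonist.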 In short, it runs like this: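 Cells were plated at 5000/well, incubated 4 hrs at 37 C, dosed with compound titration series, incubated 18 hrs at 37 C, loaded with CCF4 dye for 2 hrs at RT, then fluorescence was read.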
In general terms: qHTS replaces the single test concentration by a dilution series.

Test [3] concerns the target Bile acid receptor (Homo sapiens) (UniProt Q96RI1). Put plainly: qHTS assay for small molecule antagonists of farnesoid X receptor signaling (AID 588526). Further: on the % scale 0 is the no-effect control and ±100 the full control effect. The method, boiled down:
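Concentration-response titrations were fitted to the Hill equation for half-maximal inhibition and maximal response, with data normalised to 50 uM chenodeoxycholic acid and DMSO control wells. Cells: FXR-UAS-bla HEK293T, dialyzed FBS.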

The target in test [4] is Glucocorticoid receptor (Homo sapiens) (UniProt P04150). Put plainly: qHTS assay for small molecule agonists of glucocorticoid receptor signaling (AID 588532; active means well fitted curve in the direction sought with a large enough effect in the signal ratio, with a control signal flat; the % refers to the signal ratio;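 further: 100% = dexamethasone at 0.1 µM and 0% = DMSO only wells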). The settings on record: HeLa MMTV-bla, beta-lactamase ratio, agonist, 18 h; stronger effect = higher value; percent of dexamethasone control, DMSO zero. In short, it runs like this: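 MMTV-bla HeLa, beta-lactamase reporter; medium with 1% charcoal/dextran-stripped FBS; cpds up to 92 uM, 18 h, 37 C; CCF4 readout 460/530 nm; Hill fit → EC50, efficacy vs 0.1 uM dexamethasone = 100%.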

For test [5] the target is unchanged. Put plainly: qHTS assay for small molecule antagonists of glucocorticoid receptor signaling (AID 588533; active means well fitted inhibition curve with a large enough effect in the signal ratio, with a control signal flat, not every such curve was filed as active; the % refers to the signal ratio;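 further: cells stimulated with 2 nM dexamethasone as agonist; on the % scale 0 is the no-effect control and ±100 the full control effect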). In short, it runs like this:
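Antagonist-mode qHTS: compound titrations added to GRE-bla HeLa cells, then dexamethasone 2 nM final; 18 h, 37 C. CCF4 FRET fluorescence normalized to dexamethasone and DMSO; IC50 from Hill fit.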

Test [6] in a line: qHTS assay for small molecule antagonists of peroxisome proliferator-activated receptor delta signaling (AID 588535; active means well fitted inhibition curve with a large enough effect in the signal ratio, with a control signal flat, not every such curve was filed as active; the % refers to the signal ratio;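 on max response: cells co-treated with a PPAR-delta agonist as stimulator during compound exposure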). Particulars: HEK293T PPARd-UAS-bla, beta-lactamase FRET ratio, 18 h; 460 nm channel. The method, boiled down:
(§1)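 Reporter: UAS-bla under PPAR-delta response element, HEK293T host. Medium: 2% charcoal/dextran FBS. Dosing: titration, 18 hrs, 37 C. Detection: CCF4, 2 hrs RT, 405 ex/460 and 530 em.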

For test [7], the target named is Peroxisome proliferator-activated receptor delta (Homo sapiens) (UniProt Q03181). The test is described as above. The method, boiled down: as §1
Test [8] deals with Peroxisome proliferator-activated receptor gamma (Homo sapiens) (UniProt P37231). Put plainly: qHTS assay for small molecule agonists of peroxisome proliferator-activated receptor gamma signaling (AID 588536; active means well fitted curve in the direction sought with a large enough effect in the signal ratio, with a control signal flat, not every such curve was filed as active; the % refers to the signal ratio;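 further: 0% = DMSO basal wells and 100% = rosiglitazone at 2 µM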). The method, boiled down: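 HEK293 UAS-bla reporter line, 1% charcoal/dextran FBS; titration, 16 h, 37 C; CCF4 loading 2 h RT; fluorescence 460/530 nm. Normalized to rosiglitazone 2 uM = 100%, DMSO = 0%.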

Test [9] shares this target. Put plainly: qHTS assay for small molecule antagonists of peroxisome proliferator-activated receptor gamma signaling (AID 588537; active means well fitted inhibition curve with a large enough effect in the signal ratio, with a control signal flat, not every such curve was filed as active; the % refers to the signal ratio; further: potency means the concentration at half of the fitted maximal effect). The method, boiled down:
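We seeded GeneBLAzer HEK293 reporter cells at 3000 per well, allowed 6-6.5 h attachment at 37 C, then co-treated with test compound titrations and 50 nM rosiglitazone overnight (16 h). Inhibition was quantified from 460/530 nm emission ratios.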

Test [10] concerns the target Vitamin D3 receptor (Homo sapiens) (UniProt P11473). Put plainly: qHTS assay for small molecule antagonists of vitamin D receptor signaling (AID 588541).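 Further: receptor activated by calcitriol during compound treatment; series mostly up to about 77 µM; on the % scale 0 is the no-effect control and ±100 the full control effect.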 The method, boiled down: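 VDR-UAS-bla HEK293T cells (2000/well, 2% charcoal-stripped FBS) were treated with titrated compounds plus 1-alpha,25-dihydroxyvitamin D3 (50 nM or 3 nM final) for 16 h at 37 C. CCF4 beta-lactamase fluorescence was read; Hill fits gave IC50.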

For test [11] the target is unchanged. Put plainly: qHTS assay for small molecule agonists of vitamin D receptor signaling (AID 588543).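 Further: 0% = DMSO basal and 100% = reference agonist control.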 In short, it runs like this:
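GeneBLAzer VDR-UAS-bla HEK293T cells in 2% charcoal-stripped FBS medium were dosed with compound titrations for 16 h at 37 °C; CCF4 β-lactamase readout (405 nm ex, 460/530 nm em). EC50 and efficacy from Hill fits, normalized to 50 nM calcitriol (100%) and DMSO (0%).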

The nature of test [12]: qHTS assay for small molecule agonists of retinoid X receptor alpha signaling (AID 588544).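 On activation: 0% = DMSO basal wells and 100% = reference agonist.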 Particulars: HEK293T RXRa-UAS-bla, beta-lactamase reporter, 18 h; 530 nm emission.
Test [13] deals with Retinoic acid receptor RXR-alpha (Homo sapiens) (UniProt P19793). The test is described as above.
The target of test [14] is Thyroid hormone receptor beta (Homo sapiens) (UniProt P10828). Put plainly: qHTS assay for small molecule agonists of thyroid hormone receptor beta signaling (AID 588545). In short, it runs like this:
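HEK 293 TR-UAS-bla; agonist mode; 18 hrs, 37 C; CCF4, ex 405/em 460 and 530 nm; norm. T3 10 nM = 100%, DMSO = 0%; Hill fit → EC50, efficacy.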

Test [15] is described as follows: qHTS assay for small molecule antagonists of retinoid X receptor alpha signaling (AID 588546; active means well fitted inhibition curve with a large enough effect in the signal ratio, with a control signal flat, not every such curve was filed as active; the % refers to the signal ratio). Particulars: HEK293T RXRa-UAS-bla, beta-lactamase ratio, antagonist mode; measured here: W530 green channel, cytotoxicity proxy. In short, it runs like this:
(§2)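 Beta-lactamase reporter inhibition, read as CCF4 fluorescence ratio (ex 405, em 460/530 nm) after 2 h at RT. HEK293T UAS-bla cells, 2500/well, were stimulated with 9-cis-RA at 500 or 100 nM final alongside test compound for 18 h at 37 C.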

Test [16] has as its target Retinoic acid receptor RXR-alpha (Homo sapiens) (UniProt P19793). The description is as above. The settings on record: HEK293T RXRa-UAS-bla, beta-lactamase ratio, antagonist mode. The method, boiled down:
as §2

The target of test [17] is Thyroid hormone receptor beta (Homo sapiens) (UniProt P10828). Put plainly: qHTS assay for small molecule antagonists of thyroid hormone receptor beta signaling (AID 588547; active means well fitted inhibition curve with a large enough effect in the signal ratio, with a control signal flat, not every such curve was filed as active; the % refers to the signal ratio). Particulars: TR-UAS-bla HEK293, beta-lactamase ratio, antagonist mode, 18 h. In short, it runs like this:
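TR-UAS-bla GripTite HEK293 cells in 2% charcoal/dextran FBS medium were preincubated 4 h at 37 C, given compound (0.59 nM to 92 uM) plus 0.4 nM T3 (final) for 18 h, then CCF4 for 2 h at RT; Hill fit gave IC50.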

Test [18] addresses Voltage-gated inwardly rectifying potassium channel KCNH2 (Homo sapiens) (UniProt Q12809). Put plainly: qHTS Assay for Small Molecule Inhibitors of the Human hERG Channel Activity (AID 588834; active means well fitted inhibition curve with a large enough effect;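 further: top concentration of the series differs between compounds; on the % scale 0 is the no-effect control and ±100 the full control effect; lower thallium flux fluorescence means stronger hERG block; nearly all actives have a fitted effect of over 50% in size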). The method, boiled down:
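U2OS cells transduced with hERG via BacMam (MOI ~100), plated 2000/well, loaded with FluxOR thallium dye, compound ~10 min, then stimulation buffer; fluorescence decrease read kinetically; AC50 from Hill fits.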

Chain of Peroxisome proliferator-activated receptor delta (Homo sapiens) (Q03181 whole entry, looked up): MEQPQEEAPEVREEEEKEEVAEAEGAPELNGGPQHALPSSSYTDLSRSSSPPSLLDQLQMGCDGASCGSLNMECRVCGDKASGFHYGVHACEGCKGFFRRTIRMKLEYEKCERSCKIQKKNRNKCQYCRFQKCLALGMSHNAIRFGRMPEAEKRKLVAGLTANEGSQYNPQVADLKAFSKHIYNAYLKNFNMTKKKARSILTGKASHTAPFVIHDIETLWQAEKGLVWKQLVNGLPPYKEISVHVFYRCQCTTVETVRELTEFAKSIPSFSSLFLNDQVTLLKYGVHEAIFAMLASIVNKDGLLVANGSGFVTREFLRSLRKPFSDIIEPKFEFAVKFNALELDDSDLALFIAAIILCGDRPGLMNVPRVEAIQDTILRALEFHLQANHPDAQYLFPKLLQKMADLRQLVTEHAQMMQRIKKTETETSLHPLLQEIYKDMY
Chain of Bile acid receptor (Homo sapiens) (Q96RI1 whole entry, looked up): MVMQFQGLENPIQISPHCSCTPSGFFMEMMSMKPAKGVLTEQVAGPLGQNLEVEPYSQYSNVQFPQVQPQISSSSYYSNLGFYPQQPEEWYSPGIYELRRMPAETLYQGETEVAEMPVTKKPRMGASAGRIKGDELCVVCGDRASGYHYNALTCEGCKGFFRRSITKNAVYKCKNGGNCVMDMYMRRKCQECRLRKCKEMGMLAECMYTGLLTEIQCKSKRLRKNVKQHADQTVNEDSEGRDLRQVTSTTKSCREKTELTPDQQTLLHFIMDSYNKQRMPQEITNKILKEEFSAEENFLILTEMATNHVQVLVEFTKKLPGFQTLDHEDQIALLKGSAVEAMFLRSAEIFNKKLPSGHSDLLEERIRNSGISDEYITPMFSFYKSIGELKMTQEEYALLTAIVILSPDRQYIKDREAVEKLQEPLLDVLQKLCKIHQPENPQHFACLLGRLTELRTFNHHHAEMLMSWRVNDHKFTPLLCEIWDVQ
Chain of Estrogen receptor (Homo sapiens) (P03372 whole entry, looked up): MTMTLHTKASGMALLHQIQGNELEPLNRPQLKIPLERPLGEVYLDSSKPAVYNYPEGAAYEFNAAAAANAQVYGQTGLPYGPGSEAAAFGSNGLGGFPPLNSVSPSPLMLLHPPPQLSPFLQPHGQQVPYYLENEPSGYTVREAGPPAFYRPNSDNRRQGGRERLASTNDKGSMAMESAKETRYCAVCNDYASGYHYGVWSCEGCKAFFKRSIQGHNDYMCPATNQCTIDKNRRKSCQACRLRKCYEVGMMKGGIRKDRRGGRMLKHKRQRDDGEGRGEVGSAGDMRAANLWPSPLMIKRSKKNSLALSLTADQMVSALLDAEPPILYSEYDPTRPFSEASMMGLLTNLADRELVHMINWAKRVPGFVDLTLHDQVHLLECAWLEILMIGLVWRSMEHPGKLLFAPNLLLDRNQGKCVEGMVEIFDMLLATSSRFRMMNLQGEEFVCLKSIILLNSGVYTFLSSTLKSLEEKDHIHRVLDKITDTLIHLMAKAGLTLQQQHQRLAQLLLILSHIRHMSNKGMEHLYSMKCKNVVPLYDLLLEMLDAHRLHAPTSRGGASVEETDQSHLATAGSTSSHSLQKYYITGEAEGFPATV
Chain of Voltage-gated inwardly rectifying potassium channel KCNH2 (Homo sapiens) (Q12809 whole entry, looked up): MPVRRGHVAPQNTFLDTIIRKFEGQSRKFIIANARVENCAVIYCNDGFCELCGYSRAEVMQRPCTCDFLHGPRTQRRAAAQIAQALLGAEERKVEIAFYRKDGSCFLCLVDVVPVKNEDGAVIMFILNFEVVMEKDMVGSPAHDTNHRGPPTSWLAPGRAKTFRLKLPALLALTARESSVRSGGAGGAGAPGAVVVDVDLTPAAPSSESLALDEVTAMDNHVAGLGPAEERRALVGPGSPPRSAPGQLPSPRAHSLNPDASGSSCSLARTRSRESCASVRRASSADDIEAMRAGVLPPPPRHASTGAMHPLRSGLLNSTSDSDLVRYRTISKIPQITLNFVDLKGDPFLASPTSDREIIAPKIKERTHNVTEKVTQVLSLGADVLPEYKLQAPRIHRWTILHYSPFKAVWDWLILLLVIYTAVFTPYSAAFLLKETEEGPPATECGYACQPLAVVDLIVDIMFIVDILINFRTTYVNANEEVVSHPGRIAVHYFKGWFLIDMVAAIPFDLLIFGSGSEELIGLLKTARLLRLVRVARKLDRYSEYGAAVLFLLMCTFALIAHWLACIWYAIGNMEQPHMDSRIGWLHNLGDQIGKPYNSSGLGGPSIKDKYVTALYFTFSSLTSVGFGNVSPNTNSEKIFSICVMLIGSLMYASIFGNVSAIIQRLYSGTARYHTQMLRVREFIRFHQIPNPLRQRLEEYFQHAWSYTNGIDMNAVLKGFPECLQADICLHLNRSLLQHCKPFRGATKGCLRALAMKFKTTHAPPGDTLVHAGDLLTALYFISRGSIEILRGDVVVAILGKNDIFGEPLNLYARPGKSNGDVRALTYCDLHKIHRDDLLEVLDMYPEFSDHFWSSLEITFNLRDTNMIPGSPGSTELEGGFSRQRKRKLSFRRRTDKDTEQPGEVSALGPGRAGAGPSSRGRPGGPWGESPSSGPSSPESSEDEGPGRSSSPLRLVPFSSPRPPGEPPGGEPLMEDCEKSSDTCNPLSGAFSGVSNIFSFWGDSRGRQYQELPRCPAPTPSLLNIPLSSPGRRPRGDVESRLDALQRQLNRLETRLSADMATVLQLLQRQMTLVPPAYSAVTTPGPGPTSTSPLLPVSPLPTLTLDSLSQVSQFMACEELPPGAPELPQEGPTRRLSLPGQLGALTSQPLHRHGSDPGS
Chain of Retinoic acid receptor RXR-alpha (Homo sapiens) (P19793 whole entry, looked up): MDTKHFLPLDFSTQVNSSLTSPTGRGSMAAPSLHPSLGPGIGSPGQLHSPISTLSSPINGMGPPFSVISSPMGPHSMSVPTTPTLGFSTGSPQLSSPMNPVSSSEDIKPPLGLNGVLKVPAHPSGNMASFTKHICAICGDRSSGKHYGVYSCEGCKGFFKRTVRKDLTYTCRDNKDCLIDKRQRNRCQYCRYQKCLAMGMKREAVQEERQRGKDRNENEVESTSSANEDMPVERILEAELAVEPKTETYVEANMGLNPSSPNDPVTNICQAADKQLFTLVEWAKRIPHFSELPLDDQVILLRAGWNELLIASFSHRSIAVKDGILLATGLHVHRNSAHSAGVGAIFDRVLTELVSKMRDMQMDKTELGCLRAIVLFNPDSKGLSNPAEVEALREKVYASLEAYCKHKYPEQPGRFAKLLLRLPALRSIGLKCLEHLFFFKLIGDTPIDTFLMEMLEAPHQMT
Chain of Vitamin D3 receptor (Homo sapiens) (P11473 whole entry, looked up): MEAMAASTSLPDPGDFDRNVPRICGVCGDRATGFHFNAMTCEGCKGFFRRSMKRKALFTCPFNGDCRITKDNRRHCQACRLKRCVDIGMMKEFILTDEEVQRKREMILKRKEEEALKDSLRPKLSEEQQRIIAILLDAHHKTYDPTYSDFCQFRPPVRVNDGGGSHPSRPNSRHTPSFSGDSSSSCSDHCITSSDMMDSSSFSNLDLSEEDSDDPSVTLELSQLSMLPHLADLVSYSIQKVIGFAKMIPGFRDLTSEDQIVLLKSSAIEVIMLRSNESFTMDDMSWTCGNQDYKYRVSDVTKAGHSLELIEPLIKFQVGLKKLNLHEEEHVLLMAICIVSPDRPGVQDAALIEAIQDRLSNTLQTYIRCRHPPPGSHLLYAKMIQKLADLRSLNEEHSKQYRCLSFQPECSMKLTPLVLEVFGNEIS
Chain of Peroxisome proliferator-activated receptor gamma (Homo sapiens) (P37231 whole entry, looked up): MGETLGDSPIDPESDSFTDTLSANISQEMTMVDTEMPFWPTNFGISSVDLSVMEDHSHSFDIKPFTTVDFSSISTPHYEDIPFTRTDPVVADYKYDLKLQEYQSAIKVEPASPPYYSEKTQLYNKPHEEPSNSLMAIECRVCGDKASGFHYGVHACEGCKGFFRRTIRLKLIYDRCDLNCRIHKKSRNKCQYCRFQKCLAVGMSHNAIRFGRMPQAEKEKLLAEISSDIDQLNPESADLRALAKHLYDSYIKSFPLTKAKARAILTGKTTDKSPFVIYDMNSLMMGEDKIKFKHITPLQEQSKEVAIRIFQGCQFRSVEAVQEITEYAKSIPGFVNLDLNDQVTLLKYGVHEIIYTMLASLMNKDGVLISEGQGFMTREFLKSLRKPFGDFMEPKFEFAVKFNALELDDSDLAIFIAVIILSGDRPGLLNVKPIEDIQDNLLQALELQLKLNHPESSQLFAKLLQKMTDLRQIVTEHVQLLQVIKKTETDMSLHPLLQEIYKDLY
Chain of Thyroid hormone receptor beta (Homo sapiens) (P10828 whole entry, looked up): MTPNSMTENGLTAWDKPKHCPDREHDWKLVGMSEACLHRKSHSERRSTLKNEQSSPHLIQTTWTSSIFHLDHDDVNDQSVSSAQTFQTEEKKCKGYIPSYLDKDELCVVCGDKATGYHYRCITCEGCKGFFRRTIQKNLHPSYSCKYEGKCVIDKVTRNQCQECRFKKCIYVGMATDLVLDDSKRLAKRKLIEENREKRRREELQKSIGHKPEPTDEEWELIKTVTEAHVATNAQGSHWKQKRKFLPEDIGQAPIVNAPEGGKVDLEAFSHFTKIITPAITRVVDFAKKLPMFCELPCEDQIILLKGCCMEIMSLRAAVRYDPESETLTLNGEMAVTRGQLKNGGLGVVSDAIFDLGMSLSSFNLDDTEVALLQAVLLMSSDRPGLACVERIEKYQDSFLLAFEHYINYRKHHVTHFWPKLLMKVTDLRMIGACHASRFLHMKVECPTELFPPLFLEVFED

For the compound `c1ccc2sc(SSc3nc4ccccc4s3)nc2c1`, the compound was classed as inactive in test [1], in test [3], in test [8], in test [10], in [11] and in test [13]. Further, in test [14], the result was inactive. Besides, the Potency entry in test [2], in test [5], in test [7], in test [9] and in test [18] was “inactive” in each case. Further, in test [4], the activation was 0.623% (inactive) and -1.23% (inactive). The max response in test [6] was 2.19%; in [12] it was 3.36% and -4.21%; in [15], -0.16% and -14.1%; in test [16] it was 0.434% (inactive) and -6.61% (inactive). The activity change % (negative = inhibition) in [17] was 20.1% (inactive) and 3.58% (inactive).

Consider `CCCOC(=O)c1ccc(O)cc1`, for which the compound was classed as inactive in test [1], in test [3], in test [8], in [10], in [11] and in [13]. In addition, the outcome in test [14] was inactive. The Potency in [2] is 5.01 µM (active) and 3.55 µM (active); in [9] it was “inactive and 35.5 µM (active)”. Besides, in test [4], the activation is -2.28% (inactive) and -1.56% (inactive). Also, the Potency entry in [5], in [7] and in test [18] was “inactive” throughout. In addition, the max response in test [6] is 7.9% and -17%; in test [12] it was -11.1% and -2.66% and -11%; in test [15], -12% and 3.27% and -2.1%; in [16], -6.42% (inactive) and -2.27% (inactive) and -9.81% (inactive). Besides, the activity change % (negative = inhibition) in [17] was -17.9% (inactive) and -8.82% (inactive) and 6.79% (inactive).

For `S=c1[nH]c2ccccc2s1`, the compound was called inactive in test [3], in test [10], in test [11], in test [13] and in test [14]. Moreover, the activation in test [4] is -4.66% (inactive) and -1.91% (inactive). The Potency entry in [5], in [7], in [9] and in [18] was “inactive” throughout. The max response is 9.56% in test [6]; -3.92% in test [12]; 0.276% and 7.73% in test [15]; 18% (inactive) and -15.5% (inactive) in test [16]. Further, the activity change % (negative = inhibition) in test [17] was -9.82% (inactive) and 10.5% (inactive).

As to `NCCSSCCN`, in test [18], the Potency result was “inactive”.

Take `Nc1ccc(O)c(C(=O)O)c1`: the outcome in test [1], in test [3], in [8], in test [10], in [11] and in test [13] was inactive. The Potency entry in test [2], in [5], in test [7], in test [9] and in test [18] was “inactive” in each case. Moreover, in [4], the activation is 1.83% (inactive) and -3.75% (inactive). For the same compound, the max response in [6] was 9.11%; in test [12], -5.65% and -3.05%; in [15], 7.86% and -11.8%; in test [16] it was 19.2% (inactive) and -15.8% (inactive).

Turning to `CC(C)OC(=O)c1cc(C(=O)OC(C)C)cc([N+](=O)[O-])c1`, the activation in [4] is -0.933% (inactive). Further, the Potency entry in test [5] and in test [7] was “inactive” throughout. For the same compound, the max response in [6] was 31.8%; in test [15], -0.986%; in test [16] it was -4.84% (inactive). Further, the compound was classed as inactive in test [10] and in test [11]. Besides, in test [17], the activity change % (negative = inhibition) is 6.57% (inactive).
